# High-throughput results deposited in PubChem by several laboratories.
# Hits are enriched below; roughly 4% of the tested compounds scored in any of these assays.
# Measles CPE: protection of cells from measles virus. Measles virus-infected cells, CPE protection, absorbance. protection (pct of control), % at 4 µM. 1.5% of 140,000 active. AID 841; in the data active = protection mostly above about 24%, no sharp cut-off; inactive = mostly below about 26%
# ROMK primary: human ROMK K+ channel modulation, primary screen | AID 1918 | Tet-inducible ROMK, thallium flux fluorescence; actives lie on both sides | P48048 | 2% of 130,000 active | B-score at 10 µM;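 active = signal ratio slope over the read window, or its plate-corrected B-score, at least 3 SD from the plate mean, either direction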;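 note: B-score of the F/F0 ratio slope over 7 to 12 s after thallium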
# Target sequence (P48048 whole entry, looked up): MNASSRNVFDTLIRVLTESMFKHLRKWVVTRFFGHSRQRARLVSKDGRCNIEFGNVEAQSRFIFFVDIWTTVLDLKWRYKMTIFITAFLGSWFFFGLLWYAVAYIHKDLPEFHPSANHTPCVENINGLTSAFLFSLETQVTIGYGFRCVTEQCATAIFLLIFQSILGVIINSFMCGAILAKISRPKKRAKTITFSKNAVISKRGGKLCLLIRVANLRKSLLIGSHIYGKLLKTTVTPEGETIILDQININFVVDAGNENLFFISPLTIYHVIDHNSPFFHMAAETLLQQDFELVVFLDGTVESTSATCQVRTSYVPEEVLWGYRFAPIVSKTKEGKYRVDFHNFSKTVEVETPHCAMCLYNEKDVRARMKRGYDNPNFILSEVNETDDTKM
# HSV replic up: increases HSV replication in cells; HSV replication augmentation in cells, fold increase; maximum fold increase; 0.005% of 220,000 active; in the data active = maximum fold increase above about 1.5; inconclusive = no clear call, values can overlap the other calls; tested in PC3 cells
# Arbovirus inh: antivirals against arbovirus infection | 0.37% of 200,000 active | inhibition, % at 10 µM | arbovirus infection cell-based antiviral screen | AID 1251; in the data active = inhibition above about 30%
# KCC2 mod: KCC2 (human) Cl- transport modulation. Q9H2X9. KCC2 cells, thallium flux FluoZin-2 fluorescence. B-score of Tl+ flux slope (higher = more flux/activation; lower = inhibition) at 10 µM. 2.2% of 190,000 active. AID 1456;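 active = thallium flux slope and its plate-corrected score both differing from the plate sample mean at a set confidence after two filtering rounds, in either direction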;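 note: slope of fluorescence scaled to starting intensity during 10 to 20 s after thallium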
# KCC2 secondary: KCC2 (human) modulation, secondary assay. 15% of 3,700 active. shares compounds with KCC2 mod. HEK293-KCC2, thallium flux, FluoZin2 fluorescence; active compounds read high. normalised thallium flux (F/F0 slope) at 10 µM;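 active = thallium flux slope above the same plate's solvent-only control mean plus 3 SD; inconclusive = the two replicate wells disagree; inactive = no significant difference from solvent-only control wells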
# KCC2 bumet counter: thallium flux despite bumetanide block in KCC2 cells, secondary assay 3. shares compounds with KCC2 mod. HEK293-KCC2 + bumetanide/ouabain, thallium flux FluoZin2; active compounds read high. normalized thallium flux at 10 µM. 49% of 3,700 active. AID 1714;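 active = thallium entry rate above the same plate's blocked-transporter control wells by more than 3 SD; inconclusive = the two repeat wells disagree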;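 note: raw slope of fluorescence over initial fluorescence between 10 and 20 s after thallium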
# KCC2 sec2: confirmation of human KCC2 transport modulators. shares compounds with KCC2 mod. HEK293-KCC2, thallium flux FluoZin2 fluorescence; actives lie on both sides; F/F0 rise rate, 10–20 s post-thallium. normalized thallium flux at 10 µM. 23% of 3,700 active. AID 1715;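 active = thallium flux slope more than 3 SD above or below the plate's solvent-only control mean, mostly below; inconclusive = the two repeat wells disagreed; inactive = no significant shift from solvent-only controls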
# HEK counter1: acts in parental HEK cells, KCC2 counter-screen; shares compounds with KCC2 mod; HEK293 parental cells, thallium flux FluoZin2, ouabain; baseline-ratio fluorescence slope, 10–20 s after thallium; thallium flux rate (normalised fluorescence) at 10 µM; 46% of 3,700 active;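 active = thallium flux rate significantly above the same plate's solvent-only control wells, beyond their mean plus 3 SD; inconclusive = the two replicate wells gave conflicting results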
# KCC2 ouabain: confirmation of human KCC2 modulators with ouabain; AID 1717; 48% of 3,700 active; raw Tl+ flux slope (below DMSO = inhibition, above = activation) at 10 µM; shares compounds with KCC2 mod; HEK293-KCC2, thallium flux FluoZin2 fluorescence; bidirectional: low = inhibitor, high = activator;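 active = thallium flux slope beyond 3 SD from same-plate DMSO control mean in most replicates, usually higher, sometimes lower; inconclusive = repeat tests gave conflicting results; inactive = no significant difference from controls in most replicates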;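 note: slope of initial-normalized fluorescence between seconds 10 and 20 after thallium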
# HEK counter2: parental HEK flux effect, counter-screen 2. shares compounds with KCC2 mod. HEK293 parental, thallium flux FluoZin-2 fluorescence slope. thallium flux slope at 10 µM. 33% of 3,700 active. AID 1718;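 active = thallium flux slope above the same plate's solvent-control mean plus 3 SD in both duplicate wells; inconclusive = duplicate wells that disagreed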;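 note: run without ouabain in cells lacking the KCC2 cotransporter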
# A number is an active result; - = inactive; ? = inconclusive; . = not tested or not shown.
SMILES,Measles CPE,ROMK primary,HSV replic up,Arbovirus inh,KCC2 mod,KCC2 secondary,KCC2 bumet counter,KCC2 sec2,HEK counter1,KCC2 ouabain,HEK counter2
CCOC(=O)/C(C#N)=C1/C=C(C)NC(c2ccccc2O)=N1,-,-,-,-,-3.78,-,-,0.0222,0.0053,0.0134,?
CN(C)c1ncc(S(=O)(=O)c2ccccc2)c(-c2ccc(Cl)cc2Cl)n1,-,.,.,-,-5.7,-,-,-,-,-,-
CCOc1ccc2ncc(S(=O)(=O)c3ccccc3)c(N3CCC4(CC3)OCCO4)c2c1,-,.,-,-,-,.,.,.,.,.,.
Cc1cc(N2CCCC2)nc2ccc(NC(=S)NCCCN3CCC(C)CC3)cc12,.,-,-,-,-,.,.,.,.,.,.
C/C(=N\NC(=S)Nc1ccc(F)cc1)C1CC1,-,.,-,-,8.4,-,0.024,-,0.018,0.028,0.022
Cc1ccccc1Cn1c(=N)n(CC(O)c2ccco2)c2ccccc21 (stereo unspecified),-,.,-,-,.,.,.,.,.,.,.
CN(C(=O)COc1ccc(S(=O)(=O)N2CCOCC2)cc1[N+](=O)[O-])C1CCS(=O)(=O)C1 (stereo unspecified),.,.,-,.,-,.,.,.,.,.,.
C=CCN(C(=O)CSC1=NC(=O)CN1C(C)=O)c1nc(C)c(-c2ccccc2)s1,.,-,-,-,10,-,0.0232,-,0.0224,0.0299,0.0188
Cc1oc2cc(O)ccc2c(=O)c1-c1ccccc1,.,-,-,-,-,.,.,.,.,.,.
NNc1ccc2c(C(F)(F)F)cc(C(F)(F)F)nc2n1,.,-,-,-,.,.,.,.,.,.,.
COc1cc(CNCCO)cc(Cl)c1OCc1ccc(Cl)cc1Cl,.,-,-,-,-,.,.,.,.,.,.
C=CCn1c(SCC(=O)N2CCOCC2)nc2sc3c(c2c1=O)CCCC3,-,-,-,-,-,.,.,.,.,.,.
CCOC(=O)c1cn(CC(=O)Nc2ccc(OC)cc2OC)nn1,.,-,-,-,-,.,.,.,.,.,.
COc1ccc(/C=N/NC(=S)SC)cc1OC,.,-,-,-,38,?,0.076,0.063,0.053,0.073,0.055
CNC(=S)N/N=C/c1c(Cl)cccc1Cl,-,-,-,-,5.4,-,0.014,-,0.016,-,0.013
CCCC(=O)Nc1cccc(-c2nc3cc(C)c(C)cc3o2)c1,-,-,-,-,.,-,-,-,-,-,-
CNC(=S)N=Nc1c(O)[nH]c2ccccc12,-,-,-,-,4.14,-,0.0209,-,0.0106,-,0.0117
Cc1ccc2c(c1)C(c1ccc(O)cc1)(c1ccc(O)cc1)C(=O)N2C,.,-,-,-,3.71,-,-,-,-,-,?
CCCSc1nc(=S)n(Cc2ccccc2)c(C)c1C(C)=O,.,-,-,-,-,.,.,.,.,.,.
C=CCC(CC(O)COCCC)C(=O)NNC(=S)Nc1ccccc1 (stereo unspecified),.,-,-,.,-,.,.,.,.,.,.
O=C1C2CCCCC2C(=O)N1c1ccc(NC2CCN(Cc3ccccc3)CC2)c([N+](=O)[O-])c1 (stereo unspecified),.,-,-,-,-8.5,-,0.0077,0.026,-,0.014,-
COc1ccc(C(=O)NC(=S)NNC(=O)CNC(=O)C2CCCCC2)cc1,.,-,-,-,-,.,.,.,.,.,.
CCN(CC)S(=O)(=O)c1cccc(-c2nnc(SC(C)C(=O)NCCC3=CCCCC3)o2)c1 (stereo unspecified),-,-,-,-,-2.43,-,-,-,-,-,-
S=C1CSc2ccccc2N1,.,.,-,-,8.6,-,0.016,-,0.014,?,0.014
CCOC(=O)C(=O)Nc1ccc(Oc2ccccc2)cc1,.,-,-,-,-4,-,-,-,-,0.017,-
